The supplement of paper PMC4466140

B1: unnamed (peptide)
chain: NENKKLPPAPTVFGL

What follows are binders tested against AgAbp1 (assay: SPOT peptide array binding signal intensity (averaged, normalized) (arbitrary units (background-subtracted, floor 0; scale differs between SH3 domains)); higher = stronger binding of the SH3 domain to the peptide).
How it was run: (§1)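 Binding signal is given in arbitrary units that differ between domains and is the normalized, background-subtracted spot intensity averaged across replicates. Each GST-SH3 fusion from one of four yeast species was made in E. coli BL21(DE3), purified on glutathione Sepharose and incubated at 10 μg/ml overnight at 4°C on cellulose-bound synthetic 15-mer peptides in which cysteines were replaced by serines. Detection used anti-GST antibody, an HRP anti-mouse secondary and luminol, followed by imaging and Genespotter quantification.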

**Q.** Which “SPOT peptide array binding signal intensity” value does the source give for B1 here?
**A.** ≤ 0

What follows are binders tested against AgBbc1 in the same assay as above.
How it was run: as §1

**Q.** How did the “SPOT peptide array binding signal intensity” value turn out when B1 was run?
**A.** ≤ 0

These binders were tested against AgBem1-D1 in the same assay as above.
How it was run: as §1

**Q.** With B1 as the binder, how does the “SPOT peptide array binding signal intensity” value read?
**A.** ≤ 0

The binders below were run against AgBzz1-D1 in the same assay as above.
How it was run: as §1

**Q.** With B1 as the binder, how does the “SPOT peptide array binding signal intensity” value read?
**A.** 27

These binders were tested against AgBzz1-D2 in the same assay as above.
How it was run: as §1

**Q.** For B1, which “SPOT peptide array binding signal intensity” value is on record?
**A.** 35

The binders below were run against AgCyk3 in the same assay as above.
How it was run: as §1

**Q.** For B1, which “SPOT peptide array binding signal intensity” value is on record?
**A.** ≤ 0

These binders were tested against AgFus1 in the same assay as above.
How it was run: as §1

**Q.** With B1 as the binder, how does the “SPOT peptide array binding signal intensity” value read?
**A.** ≤ 0

Each binder was assayed against AgHof1 in the same assay as above.
How it was run: as §1

**Q.** With B1 as the binder, how does the “SPOT peptide array binding signal intensity” value read?
**A.** 19.5

The binders below were run against AgHse1 in the same assay as above.
How it was run: as §1

**Q.** B1 was tested. Which “SPOT peptide array binding signal intensity” value did it give?
**A.** 72

Each binder was assayed against AgLsb1 in the same assay as above.
How it was run: as §1

**Q.** B1 was tested. Which “SPOT peptide array binding signal intensity” value did it give?
**A.** ≤ 0

These binders were tested against AgLsb4 in the same assay as above.
How it was run: as §1

**Q.** For B1, which “SPOT peptide array binding signal intensity” value is on record?
**A.** 25

The binders below were run against AgMyo5 in the same assay as above.
How it was run: as §1

**Q.** Which “SPOT peptide array binding signal intensity” value does the source give for B1 here?
**A.** ≤ 0

The binders below were run against AgNbp2 in the same assay as above.
How it was run: as §1

**Q.** For B1, which “SPOT peptide array binding signal intensity” value is on record?
**A.** ≤ 0

The binders below were run against AgRvs167 in the same assay as above.
How it was run: as §1

**Q.** How did the “SPOT peptide array binding signal intensity” value turn out when B1 was run?
**A.** 6.17

These binders were tested against AgSho1 in the same assay as above.
How it was run: as §1

**Q.** How did the “SPOT peptide array binding signal intensity” value turn out when B1 was run?
**A.** 1550

What follows are binders tested against AgSla1-D1-D2 in the same assay as above.
How it was run: as §1

**Q.** B1 was tested. Which “SPOT peptide array binding signal intensity” value did it give?
**A.** 4

The binders below were run against AgSla1-D3 in the same assay as above.
How it was run: as §1

**Q.** With B1 as the binder, how does the “SPOT peptide array binding signal intensity” value read?
**A.** 1.5

These binders were tested against CaAbp1-D1 in the same assay as above.
How it was run: as §1

**Q.** With B1 as the binder, how does the “SPOT peptide array binding signal intensity” value read?
**A.** ≤ 0

The binders below were run against CaAbp1-D2 in the same assay as above.
How it was run: as §1

**Q.** How did the “SPOT peptide array binding signal intensity” value turn out when B1 was run?
**A.** 3

What follows are binders tested against CaBbc1 in the same assay as above.
How it was run: as §1

**Q.** B1 was tested. Which “SPOT peptide array binding signal intensity” value did it give?
**A.** ≤ 0

Each binder was assayed against CaBem1-D1 in the same assay as above.
How it was run: as §1

**Q.** With B1 as the binder, how does the “SPOT peptide array binding signal intensity” value read?
**A.** ≤ 0

Each binder was assayed against CaBzz1-D1 in the same assay as above.
How it was run: as §1

**Q.** For B1, which “SPOT peptide array binding signal intensity” value is on record?
**A.** 3.5

These binders were tested against CaBzz1-D2 in the same assay as above.
How it was run: as §1

**Q.** Which “SPOT peptide array binding signal intensity” value does the source give for B1 here?
**A.** 1.5

Each binder was assayed against CaCyk3 in the same assay as above.
How it was run: as §1

**Q.** For B1, which “SPOT peptide array binding signal intensity” value is on record?
**A.** ≤ 0

The binders below were run against CaFus1 in the same assay as above.
How it was run: as §1

**Q.** B1 was tested. Which “SPOT peptide array binding signal intensity” value did it give?
**A.** 36.5

Each binder was assayed against CaHof1 in the same assay as above.
How it was run: as §1

**Q.** How did the “SPOT peptide array binding signal intensity” value turn out when B1 was run?
**A.** 0.25

The binders below were run against CaHse1 in the same assay as above.
How it was run: as §1

**Q.** Which “SPOT peptide array binding signal intensity” value does the source give for B1 here?
**A.** ≤ 0

The binders below were run against CaLsb1 in the same assay as above.
How it was run: as §1

**Q.** For B1, which “SPOT peptide array binding signal intensity” value is on record?
**A.** 1.5

These binders were tested against CaLsb4 in the same assay as above.
How it was run: as §1

**Q.** With B1 as the binder, how does the “SPOT peptide array binding signal intensity” value read?
**A.** ≤ 0

Each binder was assayed against CaMyo5 in the same assay as above.
How it was run: as §1

**Q.** How did the “SPOT peptide array binding signal intensity” value turn out when B1 was run?
**A.** ≤ 0
